Reference: PubChem BioAssay (NCATS)
Inconclusive results are not listed. Activity calls are given as the source filed them. Unless noted, calls follow the shape of the dose curve; as a rule, active = well fitted curve in either direction with a large enough effect (not every such curve was filed as active); inconclusive = small, poorly fitted or top-dose-only effect, or another doubt; inactive = flat fitted curve, though single readings scatter.

Assays:
[1] = target: Lysosomal acid glucosylceramidase (Homo sapiens) (UniProt P04062); experiment: Glucocerebrosidase-p2 (AID 348; in the data active = potency below about 10 µM; also: potency is read from the fitted curve at half-maximal effect); conditions: purified GBA, blue fluorogenic substrate, 40 min
Outline: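 Normal human glucocerebrosidase (0.2 nM) with blue fluorogenic substrate (80 uM final) in citrate/phosphate pH 5.9 with 10mM sodium taurocholate, 0.01% tween-20; 40 min RT, NaOH/glycine stop; fluorescence Ex 365/Em 440; AC50 from a titration from 0.6 nM upwards.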

[2] = AP1 Signaling Pathway (AID 357); conditions: ME-180 AP-1-bla reporter, EGF-induced, beta-lactamase ratio, 5 h; at 7.69 µM (top of the series) unless noted;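 also: ME-180 reporter cells stimulated with EGF at its EC50 level; % is scaled to controls: 0 for no effect and ±100 for the full control effect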
Outline: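 In this screen, ME-180 cells in Opti-MEM with 0.5% dialyzed FBS received EC50 EGF and compound titrations for 5 h. AP-1 reporter beta-lactamase was detected via CCF4 ratio, giving AC50 for positive and negative modulators.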

[3] = Stat Signaling Pathway (AID 446); conditions: ME-180 (cervical carcinoma) SIE beta-lactamase reporter, IL-6 stimulated, 5 h; at 7.69 µM (top of the series) unless noted;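 also: ME-180 cervical cancer cells given 40 pM IL-6 alongside compound; SIE-controlled beta-lactamase reporter measured as 460/530 nm FRET emission ratio; % is scaled to controls: 0 for no effect and ±100 for the full control effect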
Outline: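 Compound effects on IL-6-induced STAT reporter activity were measured in ME-180 cells. After overnight culture, cells were co-treated with 40 pM IL-6 for 5 hrs before beta-lactamase substrate loading at room temperature.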

[4] = target: Glucocorticoid receptor (Homo sapiens) (UniProt P04150); experiment: GR-EFC Redistribution (AID 451; calls by dose curve; also: potency is read from the fitted curve at half-maximal effect); conditions: CHO-K1 GR-EFC translocation, beta-gal luminescence, 2 h
Outline: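 CHO-K1 cells stably expressing nuclear-localized β-gal enzyme acceptor and GR fused C-terminally to the enzyme donor fragment; ligand-driven nuclear translocation restores β-gal by complementation. Compounds titrated up to 46 uM final, 2 h at 37 °C; luminescence read.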

[5] = target: Mitogen-activated protein kinase 10 (Mus musculus) (UniProt Q61831); experiment: JNK3 AlphaScreen Assay (AID 530); conditions: JNK3 lysate, c-Jun phosphorylation; series mostly up to 57.1 µM;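 also: kinase came from lysate of stimulated human HepG2 cells; signal reports phosphorylation of biotinylated GST-cJun 1-79 at Ser73 with 10 µM ATP; % is scaled to controls: 0 for no effect and ±100 for the full control effect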
Outline: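 Biotinylated GST-cJun(1-79) served as substrate for JNK3 in HepG2 lysates stimulated with IL-1beta and TNF-alpha. ATP was 10 uM final, pH 7.6. Ser73 phosphorylation was quantified by AlphaScreen (680 nm excitation).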

[6] = target: 3',5'-cyclic-AMP phosphodiesterase 4B (Homo sapiens) (UniProt Q07343); experiment: qHTS Assay for Inhibitors of PDE-IV (AID 607; active = well fitted activation curve with a large enough effect in the main read-out, with a control signal flat, not every such curve was filed as active; also: % of control where 0% means no effect); conditions: HEK293 ACTOne CNG channel cells, membrane potential fluorescence; series mostly up to 22.9 µM
Outline: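 ACTOne HEK293 cells carry a modified cAMP-gated CNG channel and express endogenous PDE4; plated 1000 cells/well, compounds up to 22.9 uM final. Membrane-potential dye fluorescence (ex 535/em 590) was read; parental cells received 10 uM forskolin + 100 uM RO 20-1724.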

[7] = qHTS Assay for Lipid Storage Modulators (AID 1519; calls by dose curve); conditions: Drosophila S3 cells, BODIPY lipid droplet/cell ratio, laser cytometry, cells loaded with oleic acid; for activity change, negative = inhibition: at 57.5 µM (top of the series)
Outline: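 Cells seeded at 5,000 per well were treated with compounds over a concentration series and loaded with oleic acid (400 uM, as added). Lipid droplet fluorescence (488 nm excitation, 500-530 nm channel) was read by laser-scanning cytometry and normalized to 20 uM Triacsin C.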

[8] = Primary qHTS for small molecule stabilizers of the endoplasmic reticulum resident proteome: Secreted ER Calcium Modulated Protein (SERCaMP) assay (AID 1508630; active = well fitted inhibition curve with a large enough effect; also: % is scaled to controls: 0 for no effect and ±100 for the full control effect); conditions: SH-SY5Y GLuc-SERCaMP (Gaussia luciferase released on ER calcium loss) secretion, thapsigargin, luminescence; series mostly up to 38.4 µM
Outline: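 The SH-SY5Y reporter protocol was run at 3 concentrations up to 38.3 uM (primary) or 11 concentrations (follow-up): 16 h compound, 100 nM thapsigargin for 4 h, then extracellular luciferase luminescence.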

[9] = NFAT Signaling Pathway (AID 444); conditions: Jurkat NFAT-bla M1, carbachol, beta-lactamase ratio, 5 h; at 7.69 µM (top of the series) unless noted
Outline: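 Jurkat cells carrying an NFAT-driven β-lactamase reporter and co-transfected muscarinic M1 receptor were treated with compound plus carbachol (1 uM final, an EC50 level) for 5 h at 37 °C. CCF4 loading followed for 1 h at RT; 460/530 nm ratio gave %activity.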

[10] = measured here: cell count channel max response
[11] = measured here: lipid channel max response

Glucocorticoid receptor (Homo sapiens), sequence (P04150 whole entry, looked up, the tested form may be a part): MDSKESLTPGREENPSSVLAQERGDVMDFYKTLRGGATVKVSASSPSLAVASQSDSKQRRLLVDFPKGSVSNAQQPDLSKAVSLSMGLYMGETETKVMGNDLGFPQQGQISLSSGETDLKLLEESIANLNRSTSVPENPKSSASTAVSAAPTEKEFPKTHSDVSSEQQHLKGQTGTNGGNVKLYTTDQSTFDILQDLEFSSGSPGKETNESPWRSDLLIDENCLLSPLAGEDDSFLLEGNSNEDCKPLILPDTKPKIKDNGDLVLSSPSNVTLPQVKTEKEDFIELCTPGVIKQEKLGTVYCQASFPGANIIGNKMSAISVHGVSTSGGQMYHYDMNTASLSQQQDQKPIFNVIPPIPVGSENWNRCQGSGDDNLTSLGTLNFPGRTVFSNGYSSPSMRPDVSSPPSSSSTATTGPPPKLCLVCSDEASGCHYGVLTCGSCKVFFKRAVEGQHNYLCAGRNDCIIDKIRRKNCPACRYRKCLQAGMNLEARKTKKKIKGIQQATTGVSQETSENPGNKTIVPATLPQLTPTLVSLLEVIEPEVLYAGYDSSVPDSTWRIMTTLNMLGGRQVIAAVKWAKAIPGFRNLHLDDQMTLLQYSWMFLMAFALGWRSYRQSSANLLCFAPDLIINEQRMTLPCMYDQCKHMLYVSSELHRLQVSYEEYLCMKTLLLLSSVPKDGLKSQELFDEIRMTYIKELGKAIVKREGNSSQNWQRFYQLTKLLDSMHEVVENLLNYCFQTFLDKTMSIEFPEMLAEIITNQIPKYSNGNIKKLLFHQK
3',5'-cyclic-AMP phosphodiesterase 4B (Homo sapiens), sequence (Q07343 whole entry, looked up): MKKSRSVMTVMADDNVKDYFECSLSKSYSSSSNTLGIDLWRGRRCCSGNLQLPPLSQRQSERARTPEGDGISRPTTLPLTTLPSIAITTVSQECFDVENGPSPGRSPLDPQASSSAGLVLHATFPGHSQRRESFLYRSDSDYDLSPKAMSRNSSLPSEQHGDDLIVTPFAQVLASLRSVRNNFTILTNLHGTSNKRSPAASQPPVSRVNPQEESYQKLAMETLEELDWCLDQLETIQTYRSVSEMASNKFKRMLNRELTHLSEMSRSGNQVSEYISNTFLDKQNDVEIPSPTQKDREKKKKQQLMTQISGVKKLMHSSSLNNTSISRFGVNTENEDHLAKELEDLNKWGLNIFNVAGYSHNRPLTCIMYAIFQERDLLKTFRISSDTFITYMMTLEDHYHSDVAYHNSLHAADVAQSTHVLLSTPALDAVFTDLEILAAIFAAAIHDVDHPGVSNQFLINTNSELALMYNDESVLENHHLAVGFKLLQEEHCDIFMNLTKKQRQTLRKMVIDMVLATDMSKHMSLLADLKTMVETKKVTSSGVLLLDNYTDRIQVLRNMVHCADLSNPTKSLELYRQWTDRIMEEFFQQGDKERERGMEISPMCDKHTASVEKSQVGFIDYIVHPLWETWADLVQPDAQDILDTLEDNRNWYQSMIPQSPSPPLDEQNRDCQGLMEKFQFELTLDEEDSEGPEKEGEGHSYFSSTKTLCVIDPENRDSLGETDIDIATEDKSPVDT
Lysosomal acid glucosylceramidase (Homo sapiens), sequence (P04062 whole entry, looked up): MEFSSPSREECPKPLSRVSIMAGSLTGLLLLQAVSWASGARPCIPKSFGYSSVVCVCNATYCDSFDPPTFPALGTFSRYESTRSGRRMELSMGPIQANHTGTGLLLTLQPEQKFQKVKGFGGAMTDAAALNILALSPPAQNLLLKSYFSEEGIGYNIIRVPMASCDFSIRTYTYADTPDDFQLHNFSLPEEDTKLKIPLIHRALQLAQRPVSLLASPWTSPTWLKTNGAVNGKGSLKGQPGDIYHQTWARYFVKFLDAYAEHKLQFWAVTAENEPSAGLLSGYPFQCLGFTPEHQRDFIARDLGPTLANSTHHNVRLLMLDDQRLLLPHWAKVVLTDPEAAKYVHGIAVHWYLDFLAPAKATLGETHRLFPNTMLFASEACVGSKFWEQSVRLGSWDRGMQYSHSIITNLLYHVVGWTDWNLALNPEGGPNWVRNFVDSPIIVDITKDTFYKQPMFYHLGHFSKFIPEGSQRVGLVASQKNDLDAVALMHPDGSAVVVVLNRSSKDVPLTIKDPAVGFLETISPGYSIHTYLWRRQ

Row | SMILES | Potency [1] | activity change, negative = inhibition [2] | activity, negative = inhibition [3] | Potency [4] | Potency [5] | Potency [6] | activity change, negative = inhibition [7] | max response [7, 10] [%] | max response [7, 11] [%] | outcome [8] | activity change, negative = inhibition [9]
1 | CC(=O)N1CCC2(CCCN(c3ccncc3)C2)CC1 | > 11.4 µM (inactive) | -16.6% (inactive) | -5.29% (inactive) | > 46 µM (inactive) | inactive | inactive | 4.08% (inactive) | 1.51 | 7.47 | inactive | 
2 | N#Cc1cccc(NC(=O)N2CC3(CCN(C(=O)c4ccco4)CC3)C2)c1 | > 11.4 µM (inactive) | -10.9% (inactive) | 19.7% (inactive) | > 46 µM (inactive) | inactive | inactive | 4.67% (inactive) | 3.49 | 11.7 | inactive | 
3 | COCC(=O)N1CCC2(CCN(Cc3ccccc3)CC2)CC1 | > 11.4 µM (inactive) | -10.9% (inactive) | -3.84% (inactive) | > 46 µM (inactive) | inactive | inactive | 1.52% (inactive) | 2.79 | 9.37 | inactive | 
4 | O=C(c1cc(C(F)(F)F)cc(C(F)(F)F)c1)N1CCC2(CCCN(Cc3ccccc3)C2)CC1 | > 11.4 µM (inactive) | 15.8% (inactive) | -0.518% (inactive) | > 46 µM (inactive) | inactive | inactive | -0.673% (inactive) | 4.9 | 5.21 | inactive | 
5 | CC(=O)N1CCC[C@@]2(CCN(Cc3ccc(C#N)cc3)C2)C1 | > 11.4 µM (inactive) | -11.7% (inactive) |  | > 46 µM (inactive) | inactive | inactive | 2.62% (inactive) | 7.32 | 8.41 | inactive | 2.49% (inactive)
6 | COc1ccccc1CN1CCC2(CC1)CCN(C(=O)c1ccncc1)CC2 | > 11.4 µM (inactive) | -13% (inactive) | 5.76% (inactive) | > 46 µM (inactive) | inactive | inactive | -0.0628% (inactive) | -18.4 | -17.2 | inactive | 
7 | CS(=O)(=O)N1CCC2(CCCN(Cc3ccccc3)C2)CC1 | > 11.4 µM (inactive) | -13.8% (inactive) | -2.17% (inactive) | > 46 µM (inactive) | inactive | inactive | 0.839% (inactive) | 10.5 | 13.7 | inactive | 
8 | CS(=O)(=O)N1CCC2(CC1)CN(Cc1ccc(C#N)cc1)C2 | > 11.4 µM (inactive) | -16.8% (inactive) |  | > 46 µM (inactive) | inactive | inactive | 4.04% (inactive) | 9.72 | 16.5 | inactive | -16.5% (inactive)
